# From the OligoGym collection
# Biological target: PARP11
# Experiment: pooled miR-30 sensor sort-seq; sequence = guide strand
# Settings: shRNA
# Further: reference of the scale not given here.
row,Sequence,sensor-assay potency score (higher = more potent)
1,TAAGCTGATATGGTACTTGAGT,-0.461
2,TTAATCTGAGGCACACCTCTTT,0.16
3,TTGAGTATTCACATTCTCCCAG,-0.0297
4,TAAAGCTTCCTTGACCACCGAG,0.0153
5,TATAAATTCACATAGCTCCCGT,0.0491
6,TTTAATTCGGTTGCGATCCATC,-0.893
7,TACTTGAGTATTCACATTCTCC,-0.755
8,TTTTTTCTTGAGCTGAGCCTTT,-0.428
9,TTGCGATCCATCGTCTTCCCAA,-0.797

# Biological target: PATL1
# Experiment: as above
# Settings: shRNA
row,Sequence,sensor-assay potency score (higher = more potent)
1,TTTGTGTTGATTCTGTAGCAGG,-0.627
2,TTTTCGGATACACATGATCTGT,-1.26
3,TTTGTGCTTTCTGTCATCCATT,-0.905
4,TAGCAGGGTCTGAACTCTGTAG,-0.715
5,TTTCGGATACACATGATCTGTA,-0.0955
6,TTTCTCAATTATAACAAGGGTT,-0.533
7,TGATCTTGATGACTGCTCCGGT,0.466
8,TTGAGGTAGGTTCATTAGCTGT,-1.61
9,TTTTTCTCCTCTTGTCTCGAAC,-1.11
10,TTATTCACACTAGAAACGGTAA,-0.529
11,TATTCTGTTGCTGTCTCTGATG,-1.31
12,TGTCACAACAGCATCAATCATT,-0.773

# Biological target: PCDH11X
# Experiment: as above
# Settings: shRNA
row,Sequence,sensor-assay potency score (higher = more potent)
1,TTCAGTGCTTTTGCGCACCAGT,-0.711
2,TGTATCAGTAACACTCACTTGC,0.683
3,TTGTAGGACTACATACATCATA,-0.797
4,TTTACTTTCATCACGTAGGTAT,0.803
5,TTGATCTTAGCATTAGGCCCAC,-0.682
6,TAACTACTTTGATTGAACGTAT,-0.315
7,TTAAGCAGCAAGTTCTTAGGGG,0.683
8,ATCAGTAACACTCACTTGCAAA,-1.63
9,TTGAACTGCATAGCAGTTGTCA,-0.535
10,TTTTCTGGCATTTCTTCTCGGA,-0.435
11,AATAGTGACAAAATTAAGCAGC,-0.804

# Biological target: PCDHA4
# Experiment: as above
# Settings: shRNA
row,Sequence,sensor-assay potency score (higher = more potent)
1,TATCGTTGTTGTCTTCTACTTC,0.366
2,TTGTGTTGCTGGGAACACCGGC,-0.469
3,TTTTCTAGTAATCTCACCTTAT,-0.448
4,ATGTCTTTGTCGGACACGCTGA,-1.17
5,TCTCTGTCTAAAGATTTCCGTA,-0.816
6,TTGGATTTCACATTTGGCGAAA,-0.705
7,TTCTACTTCCACAATAACTCTA,0.0225
8,TCTACTTCCACAATAACTCTAC,0.0889
